Measurements published in PubChem BioAssay.
Activity calls are given as the source filed them.

Assays:
[1] = optical density shifts of acrAB sulA E. coli – strain DRC41, OD650, 48 h, E. coli filamentation inducer project, primary screen (AID 1152); conditions: higher = more signal, called active from +8 up or from −8 down;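 note: E. coli MC1000 strain DRC41 lacking acrAB efflux pump and sulA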
[2] = probe aLefty1 binding on compound microarray – biochemical, small-molecule microarray, 635/667 nm fluorescence, primary screen (AID 1153); conditions: higher = more signal;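 note: score merges spot fluorescence with signal-to-noise ratio from the scanned slide images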
[3] = plasmodial surface anion channel blockers, osmotic lysis – cell-based, P. falciparum Indochina, OD700, 1 h, primary screen (AID 1154); conditions: P. falciparum Indochina infected RBC osmotic lysis, higher = more signal, called active from +8 up or from −8 down
[4] = plasmodial surface anion channel blockers, osmotic lysis – cell-based, P. falciparum Indochina, OD700, 2 h, primary screen (AID 1155);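 note: lysis reports solute entry through the parasite surface anion channel PSAC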; conditions: P. falciparum Indochina infected erythrocytes, higher = more signal, called active from +8 up or from −8 down
[5] = changes in parasitized red cell lysis, either direction – P. falciparum Indochina, OD700, 3 h, PSAC antagonist project, primary screen (AID 1156); conditions: P. falciparum-infected erythrocytes, osmotic lysis, higher = more signal, called active from +8 up or from −8 down
[6] = plasmodial surface anion channel blockers, osmotic lysis – cell-based, P. falciparum Indochina, OD700, 18 h, primary screen (AID 1157); conditions: P. falciparum Indochina infected erythrocytes, osmotic lysis OD700, 18 h; higher = more signal, called active from +8 up or from −8 down
[7] = S6 kinase pathway phospho-S6 level changes – cell-based, A549, cytoblot, luminescence, serum-stimulated, primary screen (AID 1158); conditions: 5 h, higher = more signal;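 note: serum-stimulated A549 lung adenocarcinoma cells; signal is phosphorylated S6 detected by cytoblot immunostaining with HRP secondary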
[8] = target: NADPH oxidase 2 (Homo sapiens) (UniProt P04839); assay: compounds shifting NOX2 Amplex Red fluorescence – cell-based, HEK293-NOX2, PMA-stimulated, NOX inhibitor project, primary screen (AID 1159); conditions: 45 min, higher = more signal, called active from +8 up or from −8 down; note: test concentration not given here
NADPH oxidase 2 (Homo sapiens), sequence (P04839 whole entry, looked up): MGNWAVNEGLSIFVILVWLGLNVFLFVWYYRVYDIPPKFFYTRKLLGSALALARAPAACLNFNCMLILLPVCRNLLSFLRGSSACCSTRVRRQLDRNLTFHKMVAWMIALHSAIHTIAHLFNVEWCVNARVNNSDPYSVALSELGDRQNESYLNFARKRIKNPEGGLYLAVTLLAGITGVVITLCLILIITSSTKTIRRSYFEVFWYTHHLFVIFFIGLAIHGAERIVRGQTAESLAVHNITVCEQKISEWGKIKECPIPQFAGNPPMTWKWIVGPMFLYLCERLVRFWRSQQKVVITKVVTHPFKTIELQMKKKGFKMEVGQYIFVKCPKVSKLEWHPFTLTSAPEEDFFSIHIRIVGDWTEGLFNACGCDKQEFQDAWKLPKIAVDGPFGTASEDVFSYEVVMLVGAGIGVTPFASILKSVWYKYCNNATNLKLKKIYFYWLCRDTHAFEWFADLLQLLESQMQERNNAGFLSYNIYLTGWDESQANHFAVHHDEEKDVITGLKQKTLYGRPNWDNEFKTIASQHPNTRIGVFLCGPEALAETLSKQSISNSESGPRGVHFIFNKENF

[9] = target: NADPH oxidase 4 (Homo sapiens) (UniProt Q9NPH5); assay: compounds shifting NOX4 Amplex Red fluorescence – cell-based, HEK293-NOX4, tetracycline-induced, NOX inhibitor project, primary screen (AID 1160); conditions: HEK293-NOX4, Amplex Red H2O2 fluorescence, 45 min; higher = more signal, called active from +8 up or from −8 down
NADPH oxidase 4 (Homo sapiens), sequence (Q9NPH5 whole entry, looked up): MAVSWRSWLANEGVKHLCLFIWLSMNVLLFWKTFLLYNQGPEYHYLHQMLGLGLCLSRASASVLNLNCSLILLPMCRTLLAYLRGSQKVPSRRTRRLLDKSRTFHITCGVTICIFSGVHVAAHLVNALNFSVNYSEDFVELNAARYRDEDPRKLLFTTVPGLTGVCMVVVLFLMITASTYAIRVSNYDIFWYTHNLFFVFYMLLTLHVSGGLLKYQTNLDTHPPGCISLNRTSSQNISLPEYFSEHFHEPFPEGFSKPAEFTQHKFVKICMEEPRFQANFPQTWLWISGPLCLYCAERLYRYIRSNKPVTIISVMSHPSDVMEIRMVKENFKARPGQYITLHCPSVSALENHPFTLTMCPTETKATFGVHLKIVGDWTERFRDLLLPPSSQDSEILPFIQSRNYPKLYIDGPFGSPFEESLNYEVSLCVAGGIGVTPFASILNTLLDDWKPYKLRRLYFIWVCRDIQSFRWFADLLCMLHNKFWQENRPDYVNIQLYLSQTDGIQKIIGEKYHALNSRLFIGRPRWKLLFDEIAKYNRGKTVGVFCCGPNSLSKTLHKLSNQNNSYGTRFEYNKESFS

[10] = target: NADPH oxidase 5 (Homo sapiens) (UniProt Q96PH1); assay: compounds shifting NOX5 Amplex Red fluorescence – cell-based, HEK293-NOX5, NOX inhibitor project, primary screen (AID 1161); conditions: HEK293-NOX5, ionomycin, 45 min, higher = more signal
NADPH oxidase 5 (Homo sapiens), sequence (Q96PH1 whole entry, looked up): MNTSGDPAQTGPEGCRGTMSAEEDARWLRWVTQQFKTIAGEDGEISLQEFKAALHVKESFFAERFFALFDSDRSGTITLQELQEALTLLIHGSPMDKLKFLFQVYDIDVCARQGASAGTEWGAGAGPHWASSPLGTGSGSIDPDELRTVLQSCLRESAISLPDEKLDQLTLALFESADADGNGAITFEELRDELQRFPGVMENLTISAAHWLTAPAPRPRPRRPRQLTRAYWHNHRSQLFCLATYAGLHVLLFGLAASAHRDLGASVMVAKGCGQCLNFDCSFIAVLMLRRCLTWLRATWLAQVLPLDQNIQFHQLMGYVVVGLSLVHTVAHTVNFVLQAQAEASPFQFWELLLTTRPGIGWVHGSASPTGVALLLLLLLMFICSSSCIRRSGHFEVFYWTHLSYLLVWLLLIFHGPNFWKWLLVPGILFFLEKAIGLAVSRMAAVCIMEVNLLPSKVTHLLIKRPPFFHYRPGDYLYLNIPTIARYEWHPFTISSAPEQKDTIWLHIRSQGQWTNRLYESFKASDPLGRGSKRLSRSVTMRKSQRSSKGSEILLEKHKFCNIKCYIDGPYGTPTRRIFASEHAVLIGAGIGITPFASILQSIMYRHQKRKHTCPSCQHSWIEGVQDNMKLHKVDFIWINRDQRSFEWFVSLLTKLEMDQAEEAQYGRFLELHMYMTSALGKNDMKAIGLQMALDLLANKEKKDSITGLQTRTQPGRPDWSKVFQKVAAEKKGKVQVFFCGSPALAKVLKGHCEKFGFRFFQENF

[11] = compound effects on lung adenocarcinoma cell viability – A549, calcein-AM fluorescence, 48 h, basal, profiling panel (AID 1162); conditions: higher = more signal; note: test concentration not given here
[12] = compound effects on differentiated 3T3-L1 adipocyte viability – cell-based, 3T3-L1 adipocytes, calcein-AM fluorescence, 48 h, basal, profiling panel (AID 1163); conditions: 3T3-L1 adipocytes viability, higher = more signal; note: test concentration not given here
[13] = compound effects on hepatocellular carcinoma cell viability – HepG2, calcein-AM fluorescence, 48 h, basal, profiling panel (AID 1164); conditions: higher = more signal; note: test concentration not given here
[14] = compound effects on multiple myeloma cell viability – MM1S, calcein-AM fluorescence, 48 h, basal, profiling panel (AID 1165); conditions: higher = more signal; note: test concentration not given here
[15] = calcein-AM signal in unstimulated myeloma cells – cell-based, calcein-AM fluorescence, 48 h, PK04 Diversity Set, profiling panel (AID 1166); conditions: RPMI8226 myeloma viability, higher = more signal;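 note: cells grown under basal conditions without added stimulus; test concentration not given here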
[16] = JC-1 mitochondrial signal, unstimulated HepG2 cells – cell-based, JC-1 fluorescence, 24 h, 100 nL compound, profiling panel (AID 1167); conditions: HepG2 mitochondrial potential, higher = more signal; note: test concentration not given here
[17] = JC-1 mitochondrial signal, unstimulated adipocytes – cell-based, JC-1 fluorescence, 3T3-L1 adipocytes, 24 h, 100 nL compound, profiling panel (AID 1168); conditions: JC-1 mitochondrial fluorescence, higher = more signal, called active from +8 up or from −8 down; note: test concentration not given here
[18] = JC-1 mitochondrial signal, unstimulated myeloma cells – cell-based, JC-1 fluorescence, RPMI8226, 24 h, 100 nL compound, profiling panel (AID 1169); conditions: JC-1 mitochondrial potential fluorescence, higher = more signal; note: test concentration not given here
[19] = JC-1 mitochondrial signal, unstimulated MM1S myeloma – cell-based, JC-1 fluorescence, 24 h, 100 nL compound, profiling panel (AID 1170); conditions: MM1S mitochondrial potential, higher = more signal; note: test concentration not given here
[20] = resazurin metabolic signal in A549 cells – cell-based, resazurin fluorescence, 24 h, PK04 Diversity Set, profiling panel (AID 1171); conditions: A549 viability, higher = more signal, called active from +8 up or from −8 down; note: test concentration not given here

With `COc1ccc(O[C@H]2C=C[C@@H](c3ccccc3)O[C@@H]2CON=C2c3cc(OC)ccc3O[C@H](c3cccc(OC)c3)[C@H]2O)cc1` the z-score [1] was -1.41 (inactive), the composite z-score [2] was -0.237 and the z-score [3] was 4.7 (inactive). The z-score [4] was 1.12 (inactive), the z-score [5] was -0.392 (inactive) and the z-score [6] was 0.442 (inactive). For the same molecule, the z-score [7] was -1.1, the z-score [8] was -0.0682 (inactive) and the z-score [9] was 0.264 (inactive). For the same molecule, the z-score [10] was 0.562, the z-score [11] was 0.344 and the z-score [12] was -1.17. It also gave a z-score [13] of 0.189, a z-score [14] of -0.0952 and a z-score [15] of -1.04. For the same molecule, the z-score [16] was 0.422, the z-score [17] was -2.37 (inactive) and the z-score [18] was -0.326. The z-score [19] was -0.0381 and the z-score [20] was -0.142 (inactive).
For `COC(=O)[C@H](C)NC(=O)CCC1CC(OC(=O)NCCc2ccc(F)cc2)CC2(CCCC(COC(=O)NCCOc3ccccc3)O2)O1` (stereo not given in full), the z-score [1] was -0.651 (inactive), the composite z-score [2] was 0.0169 and the z-score [3] was -1.23 (inactive). For the same molecule, the z-score [4] was -0.257 (inactive), the z-score [5] was 0.189 (inactive) and the z-score [6] was 0.199 (inactive). For the same molecule, the z-score [7] was 0.0246, the z-score [8] was 0.749 (inactive) and the z-score [9] was 0.622 (inactive). For the same molecule, the z-score [10] was 0.382, the z-score [11] was 0.401 and the z-score [12] was -0.506. For the same molecule, the z-score [13] was 0.696, the z-score [14] was 0.546 and the z-score [15] was -0.475. The z-score [16] was 1.17, the z-score [17] was 0.00171 (inactive) and the z-score [18] was 0.606. The z-score [19] was -0.0736 and the z-score [20] was 0.579 (inactive).
In the case of `COc1ccc(COC(=O)NN=C2C[C@@H](O)[C@@H](O)[C@@H]3[C@@H]4C(=O)N([C@@H](C)c5ccccc5)C(=O)[C@@H]4CC[C@@H]23)cc1`, the z-score [1] was 0.774 (inactive), the composite z-score [2] was -0.102 and the z-score [3] was 0.823 (inactive). The z-score [4] was -0.119 (inactive), the z-score [5] was -0.667 (inactive) and the z-score [6] was -0.0631 (inactive). For the same molecule, the z-score [7] was -0.339, the z-score [8] was -0.247 (inactive) and the z-score [9] was 1.01 (inactive). It also gave a z-score [10] of -0.0473, a z-score [11] of -0.173 and a z-score [12] of 0.0685. For the same molecule, the z-score [13] was -0.966, the z-score [14] was 0.434 and the z-score [15] was -1.26. For the same molecule, the z-score [16] was -0.697, the z-score [17] was -0.132 (inactive) and the z-score [18] was -0.189. For the same molecule, the z-score [19] was -0.369 and the z-score [20] was 0.0487 (inactive).
For `C[C@@H]1CC[C@H]2C(=O)O[C@@H](CN=[N+]=[N-])CN2[C@H]1c1ccc(Br)cc1`, the z-score [1] was -2.31 (inactive), the composite z-score [2] was -0.35 and the z-score [3] was 25.4 (active). For the same molecule, the z-score [4] was 8.11 (active), the z-score [5] was 1.59 (inactive) and the z-score [6] was 2.16 (inactive). The z-score [7] was 0.476, the z-score [8] was -3.99 (inactive) and the z-score [9] was -3.91 (inactive). The z-score [10] was -0.668, the z-score [11] was -3.8 and the z-score [12] was 0.254. It also gave a z-score [13] of -4.54, a z-score [14] of -3.04 and a z-score [15] of -4.07. The z-score [16] was -2.08, the z-score [17] was -0.62 (inactive) and the z-score [18] was -1.18. The z-score [19] was -1.33 and the z-score [20] was -0.487 (inactive).
With `CON=C1c2cc(OC)ccc2O[C@H](c2cccc(OC)c2)[C@H]1O` the z-score [1] was 0.788 (inactive), the composite z-score [2] was -0.0061 and the z-score [3] was 3.04 (inactive). For the same molecule, the z-score [4] was 0.72 (inactive), the z-score [5] was -0.241 (inactive) and the z-score [6] was 0.245 (inactive). The z-score [7] was 0.686, the z-score [8] was -0.837 (inactive) and the z-score [9] was -0.406 (inactive). For the same molecule, the z-score [10] was -0.175, the z-score [11] was 0.744 and the z-score [12] was 0.448. The z-score [13] was -0.743, the z-score [14] was -0.416 and the z-score [15] was 0.53. The z-score [16] was 0.181, the z-score [17] was -0.672 (inactive) and the z-score [18] was -0.0443. The z-score [19] was 1.39 and the z-score [20] was -0.124 (inactive).
In the case of `CCOC(=O)NN=C1C[C@@H](O)[C@@H](O)[C@@H]2[C@@H]3C(=O)N(c4ccc(F)cc4F)C(=O)[C@@H]3CC[C@H]12`, the z-score [1] was -0.57 (inactive), the composite z-score [2] was -0.0106 and the z-score [3] was 1.03 (inactive). The z-score [4] was -1.41 (inactive), the z-score [5] was 0.465 (inactive) and the z-score [6] was -1.75 (inactive). The z-score [7] was 0.245, the z-score [8] was -4.88 (inactive) and the z-score [9] was -1.81 (inactive). For the same molecule, the z-score [10] was -0.472, the z-score [11] was -0.999 and the z-score [12] was 1.01. The z-score [13] was -0.925, the z-score [14] was 0.593 and the z-score [15] was -0.895. For the same molecule, the z-score [16] was 1.11, the z-score [17] was -0.734 (inactive) and the z-score [18] was 0.14. The z-score [19] was -0.354 and the z-score [20] was 0.745 (inactive).
For `O=C1C[C@@H](O)[C@@H](O)[C@@H]2[C@@H]3C(=O)N(Cc4ccccc4)C(=O)[C@@H]3CC[C@H]12`, the z-score [1] was -0.675 (inactive), the composite z-score [2] was -0.147 and the z-score [3] was 1.56 (inactive). For the same molecule, the z-score [4] was 0.586 (inactive), the z-score [5] was 0.215 (inactive) and the z-score [6] was 0.526 (inactive). The z-score [7] was -0.254, the z-score [8] was 2.31 (inactive) and the z-score [9] was -0.79 (inactive). The z-score [10] was 0.127, the z-score [11] was -0.801 and the z-score [12] was 0.241. The z-score [13] was 0.175, the z-score [14] was -0.0999 and the z-score [15] was 0.549. For the same molecule, the z-score [16] was -0.511, the z-score [17] was -0.919 (inactive) and the z-score [18] was 0.0436. The z-score [19] was -0.281 and the z-score [20] was -0.673 (inactive).
In the case of `CC(CCN1CCCCc2nc(C)c(C)cc21)=NOC[C@@H](O)[C@H]1O[C@@H]2OC(C)(C)O[C@@H]2[C@H]1O`, the z-score [1] was -1.25 (inactive), the composite z-score [2] was -0.265 and the z-score [3] was 0.422 (inactive). The z-score [4] was 0.726 (inactive), the z-score [5] was 0.637 (inactive) and the z-score [6] was 0.244 (inactive). For the same molecule, the z-score [7] was -0.67, the z-score [8] was 0.0801 (inactive) and the z-score [9] was 0.413 (inactive). The z-score [10] was -0.216, the z-score [11] was -0.638 and the z-score [12] was -0.566. It also gave a z-score [13] of -1.33, a z-score [14] of -0.22 and a z-score [15] of -0.177. The z-score [16] was -0.536, the z-score [17] was -1.31 (inactive) and the z-score [18] was -0.0542. For the same molecule, the z-score [19] was -0.477 and the z-score [20] was 0.0214 (inactive).
